Screening results as filed in PubChem BioAssay.
In the library only some 3.8% were active in any assay of this set; here they are far more common.
HT1080 IDH1KD tx = qHTS for induction of synthetic lethality in tumor cells producing 2HG: qHTS for the HT-1080-IDH1KD cell line. HT-1080 IDH1 knockdown viability, ATP luminescence, 48 h. Potency, µM (series often up to 46.1 µM), for inactives: top-dose activity, negative = toxicity, actives largely listed as cytotoxic. actives 2% (n = 360,000). AID 686971, 2013;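 further: 0% = DMSO wells and -100% = cell-free medium wells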
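Cytotoxicity counter-line: IDH1KD HT-1080, 48 h, CellTiter-Glo. Curves classed by r2, magnitude and activity.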
ATXN viability = Viability Counterscreen for Primary qHTS for Inhibitors of ATXN expression. S2 cells (HEK-293 line with an ATXN2-luciferase reporter) viability, CellTiter-Fluor protease fluorescence, 24 h. AID 651635, 2014. Potency, µM (titrated, usually from 56.7 µM), most hits filed as cytotoxic. actives 0.49% (n = 400,000); further: nearly all actives have a fitted effect of over 40% in size
HepG2 viability = qHTS for Inhibitors of TGF-b: Cytotox Counterscreen | Potency, µM (titrated, usually from 46.1 µM), for inactives: at the highest dose activity change, negative = cytotoxicity, actives largely listed as cytotoxic | HepG2 CAGA-GFP viability, ATP luminescence, 18 h | actives 0.76% (n = 410,000) | AID 588856, 2011
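HepG2 CAGA-GFP cells (1000/well, DMEM with 1% FBS) received compound, then TGF-beta at 500 pg/mL final, and were incubated 18 hours at 37 degrees C. Viability was read by CellTiter-Glo luminescence. Media-only wells were set as complete cell-killing and DMSO as no toxicity.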
ATXN2 expr inh = Primary qHTS for Inhibitors of ATXN expression | actives 0.72% (n = 360,000) | HEK-293 ATXN2-luciferase reporter, luminescence, 24 h | Potency, µM (titrated, usually from 57 µM), inactives show top-dose activity change, negative = inhibition, most hits filed as inhibitors; further: on the % scale 0 is the no-effect control and ±100 the full control effect; nearly all actives have a fitted effect of over 55% in size
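ATXN2-luciferase reporter cells (luciferase flanked by upstream and downstream ATXN2 gene portions) were treated 24 h at 37 °C with compounds at up to 57 uM. SteadyGlo luminescence gave expression; GF-AFC fluorescence gave viability.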
TGFb inhibitor = qHTS for Inhibitors of TGF-b. HepG2 CAGA-GFP TGF-b/SMAD3 reporter, GFP fluorescence, 18 h; TGF-beta stimulated, 500 pg/mL final. AID 588855, 2011. Potency, µM (doses to about 46.1 µM), inactives show at the highest dose activity, negative = inhibition, actives largely listed as inhibitors. actives 1.2% (n = 410,000); further: on the % scale 0 is the no-effect control and ±100 the full control effect; nearly all actives have a fitted effect of over 65% in size
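GFP signal (ex488/em500-530) from TGF-beta-stimulated HEPG2 CAGA-GFP cells, 500 pg/mL final, 18 h at 37 degrees C in DMEM plus 1% FBS, normalized to unstimulated and DMSO-stimulated controls.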
HT1080-NT tox = qHTS for induction of synthetic lethality in tumor cells producing 2HG: qHTS for the HT-1080-NT fibrosarcoma cell line. HT-1080-NT fibrosarcoma viability, CellTiter-Glo ATP luminescence, 48 h. Potency, µM (doses to about 46.1 µM), for the others: at the highest dose activity, negative = less viability, actives largely listed as cytotoxic. actives 1.6% (n = 360,000);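 further: NT is the 2HG producing partner of a matched IDH1 knockdown line; 0% = DMSO-treated cells and -100% = media-only wells without cells; nearly all actives have a fitted effect of over 55% in size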
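750 cells/well, RPMI + 5% FBS; 2 h settle, compound pin-transfer, 48 h at 37 degrees C. CellTiter-Glo 10 min RT, luminescence. Normalized to DMSO and media-only wells.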
The depositor's hits bear a star; i = inactive; ? = inconclusive; nt = not tested or not shown; ! = not confirmed by another sample. The call rests on the fitted dose curve; in most records, active means well fitted curve in the direction sought with a large enough effect; inconclusive means small, poorly fitted or top-dose-only effect, or another doubt; inactive means no such curve, though single readings can be large; an effect the other way counts as inactive or inconclusive. Potency means the concentration at half of the fitted maximal effect.

SMILES	HT1080 IDH1KD tx	ATXN viability	HepG2 viability	ATXN2 expr inh	TGFb inhibitor	HT1080-NT tox
CCOc1ccccc1N1CCN(Cc2cccc(OC)c2O)CC1	-24%	i	7%	-5%	-24%	8%
COc1ccc(NC(=O)c2ccco2)cc1NC(=O)C(C)(C)Oc1ccc(Cl)cc1	nt	?	-21%	?	?	nt
Nc1cc(Cl)ccc1Oc1ccccc1	-9%	i	-15%	-17%	-2%	0%
Fc1ccc(CNc2ncnc3nc[nH]c23)cc1	nt	nt	-14%	nt	3%	nt
CCN1CCN(Cc2ccc(NC(=O)c3cc(NC(=O)C(=O)c4c[nH]c5ccccc45)cc(OC)c3)cc2C(F)(F)F)CC1	?	16µM*	11µM*!	14µM*!	?	16µM*
Cc1cc(N)n2ncc(-c3ccccc3)c2n1	-11%	i	-16%	87%	-13%	-10%
CCOC(=O)C1CCCN(C(=O)Cn2c(=O)cc(C)c3c(C)nn(C)c32)C1 (stereo unspecified)	nt	i	-12%	-19%	?	nt
COc1ccc(C)cc1NC(=O)c1nnn(Cc2cccc(F)c2)c1N	4.1µM*	?	14%	?	-13%	?
Cc1cccc(C(=O)Nc2cccc(C(=O)N/N=C/c3ccc4c(c3)OCO4)c2)c1	?	?	-10%	7%	-15%	18µM*
Cc1[nH]c2ccccc2c1C(=O)COC(=O)c1c(-c2c(F)cccc2Cl)noc1C	-9%	?	-6%	?	13µM*	3%
Cc1cccc(NC(=O)Cc2coc3ccc4ccccc4c23)n1	7.1µM*	i	-25%	0%	-7%	?
CC1=C(\C=C/C(C)=C/C=C\C(C)=C\C(=O)O)C(C)(C)CCC1	nt	i	nt	nt	nt	nt
CS(=O)(=O)c1ccc(C(=O)OCC(=O)NCC2CCCO2)cc1[N+](=O)[O-] (stereo unspecified)	nt	nt	-52%	nt	?	nt
COc1cccc(C2(CC(=O)N3CCN(c4nonc4C)CC3)CC(=O)N(C3CCCC3)C2=O)c1 (stereo unspecified)	nt	i	nt	nt	nt	nt
CCC(C)Sc1cc(-c2nc3ccc(C)cn3c2NCc2ccccc2)ccc1OC (stereo unspecified)	?	10µM*	-40%	18µM*	13µM*	?
CCN1CCc2c(sc(NC(=O)c3ccc(S(=O)(=O)N(C)C4CCCCC4)cc3)c2C(N)=O)C1	nt	i	11µM*	?	?	nt
CCCOc1ccc2cc(-c3ccccn3)c(=O)oc2c1	?	i	-61%	3.5µM*	-18%	?
CCc1ccc(C(C)NC(=S)NC2CCCCC2)cc1 (stereo unspecified)	-1%	i	-44%	-38%	?	-5%
CCN1C(=O)C(O)(C2COC(C)(C)CC2=O)c2ccccc21 (stereo unspecified)	25%	i	7%	1%	1%	22%
O=C1Nc2ccccc2N=C(c2ccc3c(c2)OCO3)C1N(CCc1ccccc1)C(=O)CSc1ncccn1 (stereo unspecified)	?	7.9µM*	-16%	7%	?	?
Cc1ccc(-c2cc(C(F)F)nc(S(C)(=O)=O)n2)cc1	21µM*	?	-188%	?	?	23µM*
CCN(CC)CCNC(=O)c1ccc2c(=O)n(C3CCCC3)c(=S)[nH]c2c1	20µM*	i	-54%	-3%	-15%	?
O=C(Nc1ccccc1Cl)Nc1ccccc1Cl	19%	i	6%	5%	8%	-19%
